# Assay results published in PubChem BioAssay (EPA / NIEHS).
# Active and inactive are the calls of the source. Rule for the calls: active = hit-call score of the fitted dose curve at least 0.9, where 1 is the maximum; inactive = score below 0.9.
# Experiment: APR_HepG2_P-H2AX_24hr: Apredica 24-hour HepG2 Assay for H2AX Phosphorylation (AID 2282920)
# Details: high-content imaging, actives raise or lower the signal
# Description: APR_HepG2_24hr is a cell-based, multiplexed-readout assay that uses HepG2, a human liver cell line, with measurements taken at 24 hours after chemical dosing in a 384-well plate.APR_HepG2_P-H2AX_24hr is one of 10 assay component(s) measured or calculated from the APR_HepG2_24hr assay. It is designed to make measurements of dna content, a form of viability reporter, as detected with fluorescence intensity signals by HCS Fluorescent Imaging technology.Data from the assay component APR_HepG2_P-H2AX_24hr was analyzed into 1 assay endpoint. This assay endpoint, APR_HepG2_P-H2AX_24hr, was analyzed with bidirectional fitting relative to DMSO as the negative control and baseline of activity. Using a type of viability reporter, measures of protein for gain or loss-of-signal activity can be used to understand the signaling at the pathway-level as they relate to the gene . Furthermore, this assay endpoint can be referred to as a primary readout, because this assay has produced multiple assay endpoints where this one serves a signaling function. To generalize the intended target to other relatable targets, this assay endpoint is annotated to the dna binding intended target family, where the subfamily is cellular response to DNA damage stimulus.
# Cells were treated with dimethyl sulfoxide (DMSO) as a solvent control at a final concentration of 0.5% v/v or with compounds in DMSO with a resulting final DMSO concentration of 0.5% v/v. Compound treatment was done at concentrations of 0.39, 0.78, 1.56, 3.12, 6.24, 12.5, 25, 50, 100, and 200 uM in duplicate on each plate. Cells were treated with compounds for 1, 24, or 72 hr. Carbonyl […] m-chloro-phenylhydrazone (CCCP) and taxol were used as positive controls for mitochondrial function and cytoskeletal stability, respectively; DMSO served as the negative control for this experiment. Cells were fixed by the direct addition of 50 uL formaldehyde in Hank's Balanced Salt Solution (HBSS) to a final concentration of 3.7%. After incubation in the fixation medium for 30 min at room temperature (293-298 K), cells were rinsed twice with HBSS and treated with cell permeabilization buffer (16 uL of 0.5% Triton X-100) for 10 min at room temperature (293-298 K) before labeling. For mitochondrial membrane potential and mitochondrial measurements, pre-fixed cells were incubated with 50 uL of MitoTracker Red CMXRos (Invitrogen) at a concentration of 250 nM for 30 min before fixation. In the remaining cases, post-fixed cells were labeled by incubation with a multiplexed mixture of primary antibodies in HBSS for 60 min at room temperature (293-298 K) to detect immunoreactivity of c-Jun (1:500), phospho-histone H3 (1:100), phospho-histone H2A.x (1:200), p53 (1:400), alpha-tubulin (1:200) and Hoechst 33342 (2 ug/mL). Cells were labeled for multiplexed imaging on two separate plates: a) Hoechst 33342, MitoTracker Red, phospho-histone H3, and alpha-tubulin, and b) Hoechst 33342, phospho-histone H2A.x, and c-Jun. A final rinse with HBSS (50 uL) was performed before analysis. The primary and secondary antibodies for the proteins were phospho-histone H3 (rabbit anti-phospho-histone H3 and FITC-donkey anti-rabbit IgG), phospho-histone H2A.x (mouse anti-phospho-histone H2A.x and FITC-donkey anti-mouse IgG), c-Jun (rabbit anti-phospho-c-Jun and Cy3-donkey anti-rabbit IgG), p53 (sheep anti-p53 and Cy5-donkey anti-sheep IgG), alpha-tubulin (mouse anti-alpha-tubulin and Cy5-donkey anti-mouse IgG). These antibodies are available as the CellCiphr HepG2 assay kit (Millipore).Digital images of each well were captured using a Cellomics ArrayScan VTI (Thermo Scientific Cellomics) (0.8 NA objective, 0.63x optical coupler, and XF-93 filter set) at 20x magnification. The images were acquired using the autofocus feature of the ArrayScan instrument, which entails the following steps. First, the camera focuses on channel 1 (Hoechst 33342), where nuclei are identified. Second, a Z offset of 1 um is used for capturing mitochondria (MitoTracker Red). […]
SMILES,outcome,AC50
OCCN(CCO)CCO,inactive,–
Clc1cccc(Cl)c1Cl,inactive,–
Cc1cc(C)cc(C)c1,inactive,–
Clc1cccc(Cl)c1,inactive,–
CN(C)C(=S)S,–,12 µM (active)
CC(C)O.CC(C)O.OCCN(CCO)CCO.OCCN(CCO)CCO.[Ti],inactive,–
CCCCCCCCCCCCc1cccc(S(=O)(=O)O)c1,inactive,–
N#Cc1cccnc1,inactive,–
O=C(N[C@H]1CN2CCC1CC2)c1ccc2c(c1)OCCO2,inactive,–
COc1ccccc1N,inactive,–
CC(C)(C)c1ccccc1O,inactive,–
Oc1c(Cl)cc(Cl)cc1Cl,inactive,–
O=C(O)C1(c2ccc3c(c2)OC[C@H](Cc2ccc(-c4ccccc4)cc2)[C@H]3O)CCCC1,–,108 µM (active)
Oc1cc(Cl)c(Cl)cc1Cl,–,38.9 µM (active)
